Compound activity from PubChem BioAssay.
DT40 TDP1 no CPT: qHTS for Inhibitors of human tyrosyl-DNA phosphodiesterase 1 (TDP1): qHTS in cells in absence of CPT; DT40 Tdp1-/- hTDP1 cells, no CPT, ATP luminescence, 48 h; Potency, µM (doses to about 46.2 µM), for inactives: at the top dose activity change, negative = growth inhibition, hits mostly inhibitors; 15% of 420,000 active; AID 686978, 2013; further: potency means the concentration at half of the fitted maximal effect; nearly all actives have a fitted effect of over 55% in size
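Growth kinetics read by CellTiter-Glo luminescence after ≥48 hr at 37 °C. Cells: DT40 Tdp1-/- stably carrying human TDP1, 400 per well, compound exposure in the absence of CPT (DMSO vehicle).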
HT1080 IDH1KD tx: kills HT-1080 cells with IDH1 knockdown. HT-1080 IDH1 knockdown viability, ATP luminescence, 48 h. Potency, µM (titrated, usually from 46.1 µM), without a hit: top-dose activity, negative = toxicity, most hits filed as cytotoxic. 2% of 360,000 active;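 further: potency means the concentration at half of the fitted maximal effect; 0% = DMSO wells and -100% = cell-free medium wells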
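CellTiter-Glo luminescence after 48 h compound exposure at 37 degrees C of IDH1-knockdown HT-1080 cells in 5% FBS RPMI. %Activity scaled between DMSO wells and cell-free media wells, with curves fitted and assigned curve classes.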
TDP1 cell CPT: DT40-hTDP1 cell growth loss with CPT. chicken DT40 Tdp1-/-;hTDP1 cells + 20 nM CPT, ATP luminescence, 48 h. Potency, µM (doses to about 46.2 µM), without a hit: at the highest dose activity change, negative = growth inhibition, actives largely listed as inhibitors. 12% of 420,000 active; further: potency means the concentration at half of the fitted maximal effect; nearly all actives have a fitted effect of over 55% in size
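Chicken DT40 Tdp1-/- cells complemented with human TDP1, 400 cells/well, exposed to compounds plus 20 nM camptothecin for at least 48 h at 37 C; viability read as ATP content by CellTiter-Glo luminescence.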
HT1080NT lethal: kills 2HG-producing HT-1080-NT fibrosarcoma cells | AID 686970 | Potency, µM (titrated, usually from 46.1 µM), without a hit: top-dose activity, negative = less viability, hits mostly cytotoxic | 1.6% of 360,000 active | HT-1080-NT fibrosarcoma viability, CellTiter-Glo ATP luminescence, 48 h;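 further: NT is the 2HG producing partner of a matched IDH1 knockdown line; potency means the concentration at half of the fitted maximal effect; 0% = DMSO-treated cells and -100% = media-only wells without cells; nearly all actives have a fitted effect of over 55% in size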
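A 48-hour cytotoxicity screen used HT-1080-NT cells plated 2 hours before compound delivery. ATP-based CellTiter-Glo luminescence measured viability, normalized to DMSO and no-cell controls.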
IL-1B inflam inh: inhibitors of inflammasome signaling (IL-1 beta secretion); THP-1 LPS/ATP IL-1B secretion, AlphaLISA, 16 h; stronger effect = lower value; activity change, % at 57.5 µM; 4.7% of 360,000 active; AID 743279; in the data active means activity change below about -50%; inconclusive means mostly about -30% to -49%
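Secreted IL-1B measured by AlphaLISA bead assay after 16 h compound exposure of THP-1 cells; compounds (final up to 57.5 uM) added 1 h before LPS (250 ng/mL) and ATP (1.25 mM) stimulation; lower signal means less secretion.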
The depositor's hits bear a star; ? = inconclusive; nt = no result given. An excerpt weighted towards active compounds, which were near 19% of everything screened. Unless noted, the call rests on the fitted dose curve; in most records, active means well fitted curve in the direction sought with a large enough effect; inconclusive means small, poorly fitted or top-dose-only effect, or another doubt; inactive means no such curve, though single readings can be large; an effect the other way counts as inactive or inconclusive. Unless noted, on the % scale 0 is the no-effect control and ±100 the full control effect.

SMILES	DT40 TDP1 no CPT	HT1080 IDH1KD tx	TDP1 cell CPT	HT1080NT lethal	IL-1B inflam inh
Cc1ccc(C(C)C)c(OCC(=O)Nc2ccc(O)c(-c3nc4cc(Cl)ccc4o3)c2)c1	-7%	nt	9%	nt	nt
CC(C)C[C@H](NC(=O)OC(C)(C)C)C(=O)N1CCC(C(=O)N[C@@H](Cc2c[nH]c3ccccc23)C(=O)O)CC1	11%	2%	-4%	10%	35
O=c1c2ccccc2nc(COc2ccccc2)n1/N=C/c1ccco1	15µM*	-1%	?	-3%	?
CCOCc1cnc(C)nc1NCC(=O)c1c(C)n(C)c2ccc(OC)cc12	?	7%	?	6%	11
COc1ccc(Cl)cc1S(=O)(=O)Nc1ccc2c(c1)n(C)c(=O)n2C	?	?	15µM*	?	25
O=c1cc(-c2ccccc2)n2c(SCc3ccccc3Cl)nnc2[nH]1	-1%	nt	4%	nt	nt
CCC(C)(C)C1CCc2[nH]nc(C(=O)NC(C)C)c2C1 (stereo not drawn)	21µM*	3%	?	6%	-18
CC(C)(C)[C@H]1COC(=O)[C@H](NC(=O)OCC2c3ccccc3-c3ccccc32)C/C=C\C[C@@H](CC(=O)N[C@H](CO)Cc2ccccc2)C(=O)N1	8.2µM*	1%	7.3µM*	-21%	8
Cc1sc2c(c1C)c(=O)n(-c1ccc(Cl)cc1)c(=O)n2Cc1c(F)cccc1Cl	-1%	nt	-28%	nt	nt
O=C(O)c1ccccc1C(=O)Nc1ccc(Nc2ccc([N+](=O)[O-])cc2[N+](=O)[O-])cc1	-17%	0%	-3%	-3%	-12
CC1CC(C)CN(C(=O)c2ccc3c(c2NCCO)C(=O)c2ccccc2C3=O)C1 (stereo not drawn)	23µM*	?	29µM*	?	-23
COc1ccc(C(C)(NC(C)=O)c2nc(/C=C/c3ccccc3)cs2)cc1 (stereo not drawn)	?	-26%	?	?	-1
COc1ccccc1N1CCN(C(=O)c2sc3ncnc(N4CCN(c5ccccn5)CC4)c3c2C)CC1	4.6µM*	29µM*	4.6µM*	15µM*	-75*
Cn1c(=O)oc2cc(S(=O)(=O)N3CCN(c4ccccc4F)CC3)ccc21	-7%	-2%	0%	13%	50
COc1ccc(-c2nc(-c3ccc4c(c3)OCO4)[nH]c2-c2ccc(OC)cc2)cc1	?	?	?	18µM*	?
O=C(NCC(c1ccco1)N1CCCCC1)c1cc2c(s1)CCCC2 (stereo not drawn)	16µM*	19%	18µM*	2%	16
CCN1CCN(C(=O)C2CCN(Cc3cc(Cl)ccc3O)CC2)CC1	-5%	11%	-7%	?	-77*
COc1ccc([N+](=O)[O-])cc1NC(=O)CSc1nc(C)cc(C)n1	?	-6%	16µM*	-8%	27
O=C(NCCOc1ccccc1)C(c1ccccc1)c1ccccc1	-2%	0%	-2%	-18%	-4
CCOC(=O)c1ccc(NC(=O)COC(=O)Cc2csc(-c3ccccc3)n2)cc1	15%	12%	5%	-1%	3
CC1(C(=O)Nc2ccc(Cl)cc2)Cc2c(-c3ccc4c(c3)OCO4)ccnc2O1 (stereo not drawn)	?	?	?	?	64
CCOC(=O)c1c(C)n(C)c2cc(Br)c(C)cc12	-12%	8%	-7%	11%	0
COc1cccc(CN2C[C@]34C=C[C@@H](C[C@@H]3S2(=O)=O)O4)c1	10%	4%	-18%	2%	1
CCOc1ccc(C2Nc3c(C)cccc3-c3cc(C)nn32)cc1 (stereo not drawn)	?	nt	21µM*	nt	nt
CCN1N=C(C)C=C(c2ccccc2)n2c1nc1ccccc12	7%	18%	-3%	13%	24
O=C(NCc1ccncc1)C12CC3CC(CC(C3)C1)C2	-9%	-6%	10%	2%	13
Cc1ccccc1NC(=O)CSc1nc(-c2cccs2)nc2cc(=O)[nH]n12	1%	nt	1%	nt	nt
Cc1ccc(CNC(=O)c2ccccc2NC(=O)CN2CC(C)OC(C)C2)cc1 (stereo not drawn)	?	-5%	2%	-5%	10
